Active and inactive are the calls of the source.
What was measured:
[1] = compounds binding Alexa647 anti-His antibody – biochemical, small-molecule microarray, 635 nm fluorescence, artefact control for SMM control protein annotation, primary screen (AID 1128); details: higher = more signal;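 further: score merges feature fluorescence with signal-to-noise for each printed compound spot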
[2] = system: Human papillomavirus type 1a E7 protein (residues 1-88); experiment: HPV1a E7 small-molecule binders, primary screen, biochemical, small-molecule microarray, residues 1-88, 635 nm (AID 1129); details: small-molecule microarray binding, fluorescence 635 nm; higher = more signal
[3] = target: Focal adhesion kinase 1 (Homo sapiens) (UniProt Q05397); experiment: PTK2 protein binding on printed compound slides – biochemical, small-molecule microarray, 635/667 nm fluorescence, BSA, DTT, primary screen (AID 1130); details: 635 nm fluorescence, higher = more signal;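 further: composite of spot emission at 667 nm and signal to noise over triplicate slides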
Focal adhesion kinase 1 (Homo sapiens), sequence (Q05397 whole entry, looked up): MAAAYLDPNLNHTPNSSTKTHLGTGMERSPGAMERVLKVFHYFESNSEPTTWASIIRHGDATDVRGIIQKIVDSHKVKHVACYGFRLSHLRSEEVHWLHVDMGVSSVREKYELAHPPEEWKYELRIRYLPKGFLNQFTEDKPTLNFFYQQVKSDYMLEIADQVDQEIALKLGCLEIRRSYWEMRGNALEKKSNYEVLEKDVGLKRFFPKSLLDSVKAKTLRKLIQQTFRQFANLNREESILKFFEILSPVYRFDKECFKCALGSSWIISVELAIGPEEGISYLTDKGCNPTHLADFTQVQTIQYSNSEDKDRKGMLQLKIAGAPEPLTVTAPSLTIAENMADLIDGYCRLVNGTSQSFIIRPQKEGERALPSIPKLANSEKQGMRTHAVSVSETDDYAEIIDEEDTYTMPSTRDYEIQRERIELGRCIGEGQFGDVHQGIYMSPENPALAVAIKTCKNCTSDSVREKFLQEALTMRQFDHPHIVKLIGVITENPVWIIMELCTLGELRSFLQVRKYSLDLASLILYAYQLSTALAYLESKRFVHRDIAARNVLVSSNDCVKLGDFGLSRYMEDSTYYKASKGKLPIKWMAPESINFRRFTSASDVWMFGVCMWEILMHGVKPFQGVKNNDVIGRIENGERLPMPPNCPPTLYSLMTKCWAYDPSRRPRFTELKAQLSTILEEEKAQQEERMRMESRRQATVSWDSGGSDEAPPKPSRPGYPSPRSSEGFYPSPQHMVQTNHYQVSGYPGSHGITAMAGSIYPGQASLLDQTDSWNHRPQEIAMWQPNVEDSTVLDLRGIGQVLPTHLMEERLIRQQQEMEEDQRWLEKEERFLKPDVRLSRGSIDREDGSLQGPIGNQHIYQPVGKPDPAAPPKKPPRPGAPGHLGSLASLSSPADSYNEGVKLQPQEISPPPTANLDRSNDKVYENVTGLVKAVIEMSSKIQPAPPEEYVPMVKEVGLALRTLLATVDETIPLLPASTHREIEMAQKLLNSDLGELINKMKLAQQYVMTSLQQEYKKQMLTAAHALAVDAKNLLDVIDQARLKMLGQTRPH

[4] = system: Fibrinogen (Alexa647-labelled); experiment: Alexa647-fibrinogen binding to printed small molecules – biochemical, small-molecule microarray, 635/667 nm fluorescence, artefact control for SMM control-protein annotation, profiling panel (AID 1131); details: fibrinogen-A647 binding fluorescence, higher = more signal;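 further: z-score merges 667 nm fluorescence with per-spot signal-to-noise over triplicate slides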
[5] = target: Follistatin (Homo sapiens) (UniProt P19883); experiment: FST protein binding to printed compounds – biochemical, small-molecule microarray, 635/667 nm fluorescence, primary screen (AID 1132); details: 635 nm fluorescence, higher = more signal
Follistatin (Homo sapiens), sequence (P19883 whole entry, looked up): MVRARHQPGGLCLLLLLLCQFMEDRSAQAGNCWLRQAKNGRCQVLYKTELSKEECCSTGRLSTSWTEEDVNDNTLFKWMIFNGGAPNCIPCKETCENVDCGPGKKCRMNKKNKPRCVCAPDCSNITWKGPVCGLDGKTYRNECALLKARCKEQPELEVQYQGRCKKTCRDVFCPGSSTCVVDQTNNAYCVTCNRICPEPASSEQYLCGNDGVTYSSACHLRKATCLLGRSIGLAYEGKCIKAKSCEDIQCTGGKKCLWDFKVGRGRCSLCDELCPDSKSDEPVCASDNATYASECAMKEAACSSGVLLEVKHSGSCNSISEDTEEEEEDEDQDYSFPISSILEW

[6] = target: Fibroblast growth factor 2 (Homo sapiens) (UniProt P09038); experiment: basic fibroblast growth factor binding to printed compounds – biochemical, small-molecule microarray, 635/667 nm fluorescence, primary screen (AID 1133); details: FGF2, fluorescence 635/667, higher = more signal
Fibroblast growth factor 2 (Homo sapiens), sequence (P09038 whole entry, looked up): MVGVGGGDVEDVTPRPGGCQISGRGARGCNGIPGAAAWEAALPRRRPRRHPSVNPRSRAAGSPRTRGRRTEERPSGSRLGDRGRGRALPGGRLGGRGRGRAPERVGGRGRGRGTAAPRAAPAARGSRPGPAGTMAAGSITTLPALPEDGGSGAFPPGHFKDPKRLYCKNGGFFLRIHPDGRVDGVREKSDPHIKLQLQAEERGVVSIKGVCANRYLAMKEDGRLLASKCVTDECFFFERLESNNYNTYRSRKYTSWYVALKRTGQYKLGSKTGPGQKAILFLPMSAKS

[7] = JC-1 mitochondrial potential readout, lung cancer cells – cell-based, A549, JC-1 fluorescence, basal, 24 h, 100 nL, profiling panel (AID 1138); details: higher = more signal;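 further: A549 lung adenocarcinoma cells under basal conditions with no added stimulus; test concentration not given here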
Lefty1 = Lefty1 protein binding to printed compounds – biochemical, small-molecule microarray, 635/667 nm fluorescence, primary screen (AID 1139); details: fluorescence 635/667, higher = more signal
[8] = system: wheat germ agglutinin (Triticum aestivum), Alexa647-labelled; experiment: Alexa647-WGA lectin binding to printed small molecules – biochemical, small-molecule microarray, 635/667 nm fluorescence, artefact control for SMM control-protein annotation, profiling panel (AID 1140); details: WGA-A647 binding, 635 nm fluorescence, higher = more signal;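 further: score merges 667 nm feature emission with signal to noise over triplicate slides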
[9] = target: Luciferin 4-monooxygenase (Photinus pyralis) (UniProt P08659); experiment: inhibition of purified Photinus pyralis luciferase – biochemical, luminescence, purified enzyme, 2006 set, primary screen (AID 1141); details: purified firefly luciferase, SteadyGlo luminescence, 30 min; higher = more signal, called active from +8 up or from −8 down;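 further: cell-free assay with purified firefly luciferase at 100 ng per well in PBS; test concentration not given here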
Luciferin 4-monooxygenase (Photinus pyralis), sequence (P08659 whole entry, looked up): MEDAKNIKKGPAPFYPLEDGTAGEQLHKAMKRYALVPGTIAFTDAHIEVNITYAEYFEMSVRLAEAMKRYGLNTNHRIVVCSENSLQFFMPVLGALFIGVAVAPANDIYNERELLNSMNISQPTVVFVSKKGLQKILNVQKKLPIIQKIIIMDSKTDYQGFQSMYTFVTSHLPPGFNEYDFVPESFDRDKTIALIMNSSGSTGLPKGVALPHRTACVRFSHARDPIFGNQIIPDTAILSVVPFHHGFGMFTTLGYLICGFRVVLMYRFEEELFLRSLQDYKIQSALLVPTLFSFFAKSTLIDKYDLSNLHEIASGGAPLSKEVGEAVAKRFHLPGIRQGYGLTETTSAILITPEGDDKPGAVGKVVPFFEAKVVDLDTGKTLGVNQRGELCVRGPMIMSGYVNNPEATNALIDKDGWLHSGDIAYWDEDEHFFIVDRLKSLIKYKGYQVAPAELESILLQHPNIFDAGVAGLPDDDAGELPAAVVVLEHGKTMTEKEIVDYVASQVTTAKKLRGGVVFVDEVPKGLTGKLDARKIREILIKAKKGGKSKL

## O=C(O)[C@]1(CCS(=O)(=O)c2ccccc2)N=C(c2ccc(OCCCO)cc2)O[C@@H]1c1ccccc1
[1]
  composite z-score: 0.367
[2]
  composite z-score: 0.228
[3]
  composite z-score: 0.221
[4]
  composite z-score: 0.447
[5]
  composite z-score: -0.029
[6]
  composite z-score: -0.0377
[7]
  z-score: 0.0511
Lefty1
  composite z-score: -0.655
[8]
  composite z-score: 1.36
[9]
  z-score: -1.87 (inactive)

## C=C(COC)C(=O)CC[C@H](OC(=O)c1ccccc1-c1ccccc1C(=O)O)c1ccc(CO)o1
[1]
  composite z-score: 0.581
[2]
  composite z-score: 0.154
[3]
  composite z-score: 0.36
[4]
  composite z-score: -0.576
[5]
  composite z-score: 1.35
[6]
  composite z-score: 1.66
[7]
  z-score: -0.666
Lefty1
  composite z-score: 1.5
[8]
  composite z-score: -0.2
[9]
  z-score: -0.846 (inactive)

## CCCN1C(=O)[C@@H]2Cc3c([nH]c4ccccc34)[C@@H](c3cccc(O)c3)N2C1=O
[1]
  composite z-score: -0.147
[2]
  composite z-score: 0.483
[3]
  composite z-score: 0.131
[4]
  composite z-score: 0.321
[5]
  composite z-score: 0.374
[6]
  composite z-score: 0.428
[7]
  z-score: 0.233
Lefty1
  composite z-score: 0.287
[8]
  composite z-score: -0.0455
[9]
  z-score: 0.718 (inactive)

## O=C1OCC=C[C@H]2OC34C=CCN(CCN5CCOCC5)C(=O)[C@H]3N(CCCCCO)C(=O)[C@@H]4[C@@H]12 (stereo not given in full)
[1]
  composite z-score: 2.23
[2]
  composite z-score: -0.277
[3]
  composite z-score: 0.311
[4]
  composite z-score: -0.155
[5]
  composite z-score: -0.307
[6]
  composite z-score: -0.12
[7]
  z-score: -0.829
Lefty1
  composite z-score: -0.0262
[8]
  composite z-score: 0.28
[9]
  z-score: -0.346 (inactive)

## O=c1c2ccc(Br)cc2nc(-c2ccccc2)n1Cc1cccc(O)c1
[1]
  composite z-score: 0.741
[2]
  composite z-score: 0.988
[3]
  composite z-score: 0.551
[4]
  composite z-score: 0.671
[5]
  composite z-score: 0.346
[6]
  composite z-score: 0.283
[7]
  z-score: 0.836
Lefty1
  composite z-score: -0.0693
[8]
  composite z-score: 1.05
[9]
  z-score: -0.273 (inactive)

## C=C(/C(=C/C[C@@H](OC(=O)c1ccncc1)c1cccc(OCCO)c1)c1cc(C(=O)OC)ccc1OC)C(C)C
[1]
  composite z-score: 1.01
[2]
  composite z-score: 1.13
[3]
  composite z-score: -0.165
[4]
  composite z-score: 0.366
[5]
  composite z-score: 0.525
[6]
  composite z-score: 1.43
[7]
  z-score: 4.89
Lefty1
  composite z-score: 0.879
[8]
  composite z-score: 0.487
[9]
  z-score: -1.88 (inactive)

## C=CC[C@]1(C(=O)N2CCOCC2)N=C(c2ccc(OCCCO)cc2)O[C@H]1c1ccccc1CN=[N+]=[N-]
[1]
  composite z-score: 1.82
[2]
  composite z-score: 1.21
[3]
  composite z-score: 0.88
[4]
  composite z-score: 0.97
[5]
  composite z-score: 1.28
[6]
  composite z-score: 0.95
[7]
  z-score: 1.64
Lefty1
  composite z-score: 1.05
[8]
  composite z-score: 0.845
[9]
  z-score: -1.46 (inactive)

## COc1ccccc1CN1C(=O)c2ccccc2[C@](Cc2ccccc2I)(C(=O)NCCN2CCOCC2)[C@@H]1c1ccc(CO)cc1
[1]
  composite z-score: 0.74
[2]
  composite z-score: 1.18
[3]
  composite z-score: 0.467
[4]
  composite z-score: 0.913
[5]
  composite z-score: 1.41
[6]
  composite z-score: 1.39
[7]
  z-score: 2.51
Lefty1
  composite z-score: 0.988
[8]
  composite z-score: 0.718
[9]
  z-score: -1.06 (inactive)

## [N-]=[N+]=Nc1ccccc1C[C@]1(C(=O)NCCN2CCOCC2)N=C(c2ccc(OCCCO)cc2)O[C@H]1c1ccccc1N=[N+]=[N-]
[1]
  composite z-score: 1.55
[2]
  composite z-score: 1.24
[3]
  composite z-score: -0.0277
[4]
  composite z-score: 0.94
[5]
  composite z-score: 1.39
[6]
  composite z-score: 1.65
[7]
  z-score: 2.42
Lefty1
  composite z-score: 0.499
[8]
  composite z-score: 0.687
[9]
  z-score: -5.36 (inactive)

## COC(=O)[C@@]1(Cc2ccc(OC)cc2)[C@H]2c3cc(C(=O)N(C)C)n(CCF)c3C[C@H]2CN1C(=O)c1ccccc1
[1]
  composite z-score: 1.9
[2]
  composite z-score: 1.25
[3]
  composite z-score: 0.842
[4]
  composite z-score: 1.01
[5]
  composite z-score: 0.887
[6]
  composite z-score: 0.127
[7]
  z-score: 0.486
Lefty1
  composite z-score: -0.698
[8]
  composite z-score: 1.32
[9]
  z-score: 0.948 (inactive)

## O=C(CS)NCCCCCNC(=O)[C@@H]1C[C@@H]2C(=O)N3CCC[C@H]3C(=O)N2[C@@H]1c1ccc(O)cc1
[1]
  composite z-score: 3.22
[2]
  composite z-score: 1.12
[3]
  composite z-score: 0.0999
[4]
  composite z-score: -0.174
[5]
  composite z-score: 1.26
[6]
  composite z-score: 1.34
[7]
  z-score: 0.605
Lefty1
  composite z-score: -0.0581
[8]
  composite z-score: -0.339
[9]
  z-score: -1.59 (inactive)

## C[N+](C)(C)CCCCCCNC(=O)[C@@H]1C[C@@H]2C(=O)NCC(=O)N2[C@@H]1c1cccc(OCCO)c1
[1]
  composite z-score: 1.4
[2]
  composite z-score: 0.044
[3]
  composite z-score: 1.18
[4]
  composite z-score: 0.615
[5]
  composite z-score: 1.38
[6]
  composite z-score: 1.33
[7]
  z-score: -0.842
Lefty1
  composite z-score: 1.28
[8]
  composite z-score: 0.571
[9]
  z-score: 0.801 (inactive)

## CCCCCCC#C[Si](O[C@H](c1ccccc1)c1cn(Cc2cccc(Cl)c2)nn1)(C(C)C)C(C)C
[1]
  composite z-score: 1.16
[2]
  composite z-score: 0.696
[3]
  composite z-score: 0.035
[4]
  composite z-score: 0.201
[5]
  composite z-score: 0.363
[6]
  composite z-score: 0.142
[7]
  z-score: 1.4
Lefty1
  composite z-score: 0.234
[8]
  composite z-score: 0.403
[9]
  z-score: 0.163 (inactive)

## CN1C(=O)C2C=CC(C(O)COCc3ccccc3)N(Nc3ccccc3)C2C1=O (stereo not given)
[1]
  composite z-score: 0.563
[2]
  composite z-score: 0.593
[3]
  composite z-score: 0.324
[4]
  composite z-score: 0.711
[5]
  composite z-score: 0.433
[6]
  composite z-score: -0.11
[7]
  z-score: 1.64
Lefty1
  composite z-score: 0.135
[8]
  composite z-score: 0.681
[9]
  z-score: 0.982 (inactive)

## CN1C(=O)C2C=CC(C(O)c3cccc4ccccc34)N(NC(=O)OC(C)(C)C)C2C1=O (stereo not given)
[1]
  composite z-score: 1.45
[2]
  composite z-score: 1.02
[3]
  composite z-score: 1.83
[4]
  composite z-score: 0.691
[5]
  composite z-score: 0.435
[6]
  composite z-score: -0.331
[7]
  z-score: 0.274
Lefty1
  composite z-score: -0.516
[8]
  composite z-score: 1.16
[9]
  z-score: 0.216 (inactive)

## C=CCC(OC(C)=O)[C@@H]1[C@@H](N(Cc2cc3ccccc3o2)C(=O)Cc2ccc(OC)cc2)c2cc(OCCCO)ccc2N1C(=O)c1ccc(-c2ccccc2)cc1 (stereo not given in full)
[1]
  composite z-score: -0.316
[2]
  composite z-score: -0.313
[3]
  composite z-score: 0.107
[4]
  composite z-score: -0.203
[5]
  composite z-score: 0.352
[6]
  composite z-score: 0.133
[7]
  z-score: 0.94
Lefty1
  composite z-score: -0.492
[8]
  composite z-score: -0.272
[9]
  z-score: -0.52 (inactive)

## COCCOC(=O)N1C(=O)[C@@]2(c3ccccc31)[C@H](c1ccccc1OCCO)N1[C@H](c3ccccc3)[C@H](c3ccccc3)OC(=O)[C@H]1[C@@H]2C(=O)N1CCc2cc(OC)c(OC)cc2C1
[1]
  composite z-score: 1.14
[2]
  composite z-score: 0.659
[3]
  composite z-score: 0.413
[4]
  composite z-score: 0.457
[5]
  composite z-score: 1.27
[6]
  composite z-score: 1.36
[7]
  z-score: -1.03
Lefty1
  composite z-score: 0.756
[8]
  composite z-score: 0.435
[9]
  z-score: -0.209 (inactive)

## CCCC[C@H]1OB(O)C[C@H]2C1=C(COc1ccccc1)Cn1c(=O)n(-c3ccccc3)c(=O)n12
[1]
  composite z-score: 0.458
[2]
  composite z-score: 0.711
[3]
  composite z-score: -0.0229
[4]
  composite z-score: 0.333
[5]
  composite z-score: 1.1
[6]
  composite z-score: 0.302
[7]
  z-score: -0.0843
Lefty1
  composite z-score: 0.976
[8]
  composite z-score: 0.09
[9]
  z-score: -0.25 (inactive)

## CC1CC/C=C\[C@H]2OC34C=CCN(c5ccc(Cl)cc5)C(=O)[C@H]3N(C(CO)C(C)C)C(=O)[C@]4(C)C2C(=O)O1 (stereo not given in full)
[1]
  composite z-score: 0.776
[2]
  composite z-score: -0.512
[3]
  composite z-score: -0.432
[4]
  composite z-score: -0.787
[5]
  composite z-score: -0.648
[6]
  composite z-score: -0.87
[7]
  z-score: 0.34
Lefty1
  composite z-score: -0.626
[8]
  composite z-score: -0.281
[9]
  z-score: -0.391 (inactive)

## O=C1c2ccccc2C(=O)C2CC([C@H]3Oc4ccccc4S(=O)(=O)N4CCC[C@@H]34)=CCC12 (stereo not given in full)
[1]
  composite z-score: -0.0332
[2]
  composite z-score: 0.101
[3]
  composite z-score: 0.867
[4]
  composite z-score: 0.788
[5]
  composite z-score: -0.0849
[6]
  composite z-score: 0.189
[7]
  z-score: -0.309
Lefty1
  composite z-score: -0.02
[8]
  composite z-score: 0.47
[9]
  z-score: -0.759 (inactive)

## CCOC(=O)C1=CC[C@@H](c2ccc(N(CC)CC)cc2)N(S(=O)(=O)c2ccc(C)cc2)[C@H]1c1ccc([N+](=O)[O-])cc1
[1]
  composite z-score: 0.479
[2]
  composite z-score: 0.836
[3]
  composite z-score: 0.718
[4]
  composite z-score: 0.403
[5]
  composite z-score: -0.35
[6]
  composite z-score: -1.18
[7]
  z-score: 1.53
Lefty1
  composite z-score: -0.863
[8]
  composite z-score: 0.516
[9]
  z-score: 0.719 (inactive)
